# Screens as filed in PubChem.
# VACV Venus inh: inhibitors of vaccinia virus (Venus reporter); Vaccinia virus Venus reporter expression, fluorescence; Potency, µM (top dose mostly 36.5 µM), without a hit: top-dose activity change, negative = inhibition, most hits filed as inhibitors; 330,000 tested, 0.46% active; AID 720580; calls by dose curve; tested in A549 cells; also: potency is read from the fitted curve at half-maximal effect; nearly all actives have a fitted effect of over 30% in size
# TbPYK inhibitor: T. brucei pyruvate kinase inhibition. Q57TT1. TbPYK enzyme, Kinase-Glo Plus ATP luminescence, 45 min. Potency, µM (doses to about 76.8 µM), for inactives: at the highest dose activity, negative = inhibition, hits mostly inhibitors. 410,000 tested, 0.12% active; also: potency is read from the fitted curve at half-maximal effect; nearly all actives have a fitted effect of over 50% in size
#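 Readout: single end-point luminescence (Kinase-Glo Plus, 10 min). Reaction conditions were TbPYK/substrate plus 130 uM ADP, 45 min at RT, pH 7.2 TEA buffer. No-enzyme wells served as controls, and data were normalized before concentration-response fitting.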
# LmPK inhibitor: inhibitors of Leishmania mexicana pyruvate kinase | purified LmPK, Kinase-Glo ATP luminescence, 1 h | Potency, µM (doses to about 57.5 µM), without a hit: at the top dose activity change, negative = inhibition, usual class: inhibitors | 290,000 tested, 0.37% active | AID 1721; also: potency is read from the fitted curve at half-maximal effect
# Target sequence (Q27686 whole entry, looked up): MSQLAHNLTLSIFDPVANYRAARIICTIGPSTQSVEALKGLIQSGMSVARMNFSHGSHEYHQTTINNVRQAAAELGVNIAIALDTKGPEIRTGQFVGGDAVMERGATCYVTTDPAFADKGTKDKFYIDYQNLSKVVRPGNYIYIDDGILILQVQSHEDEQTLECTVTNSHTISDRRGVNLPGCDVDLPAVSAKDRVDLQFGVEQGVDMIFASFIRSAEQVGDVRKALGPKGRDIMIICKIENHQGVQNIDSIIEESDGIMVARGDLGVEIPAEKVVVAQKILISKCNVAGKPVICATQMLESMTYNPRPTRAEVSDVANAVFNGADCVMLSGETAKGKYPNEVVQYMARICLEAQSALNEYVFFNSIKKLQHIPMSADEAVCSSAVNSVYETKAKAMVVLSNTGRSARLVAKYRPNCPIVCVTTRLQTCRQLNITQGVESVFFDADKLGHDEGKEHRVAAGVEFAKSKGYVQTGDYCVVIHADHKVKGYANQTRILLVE
#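 0.1 nM LmPK, 0.5 mM PEP, 0.1 mM ADP; 50 mM imidazole pH 7.2, 7 mM MgCl2, 50 mM KCl; 1 h RT. Kinase-Glo luminescence readout, normalized to no-enzyme (full inhibition) and uninhibited wells.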
# HCMV inh: inhibitors of human cytomegalovirus | activity change, negative = inhibition, % at 57.5 µM | HFF cells, HCMV-luciferase reporter, 72 h; hits give low values | 410,000 tested, 4.5% active | AID 1259415; in the data active = activity change below about -60%; inconclusive = no clear call, values can overlap the other calls; inactive = above about -39%
#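 Screen run at 2 compound doses on HFFs infected with reporter HCMV, MOI 1 PFU/cell. Luciferase activity from cell lysates at 72 h post infection gave inhibition relative to buffer-only and Salinomycin wells.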
# VACV mCherry inh: vaccinia inhibition (mCherry reporter) | Vaccinia virus mCherry reporter infection, fluorescence | Potency, µM (highest dose often 36.5 µM), inactives show at the highest dose activity change, negative = inhibition, actives largely listed as inhibitors | 310,000 tested, 0.63% active; calls by dose curve; tested in A549 cells; also: potency is read from the fitted curve at half-maximal effect; nearly all actives have a fitted effect of over 35% in size
# * marks the source's active call; other numbers are inactive results; i = inactive; ? = inconclusive; / = no result shown; [ ] = remark or other dose. Sampled rows, rich in hits. Any-hit rate of the full collection: about 5%. Unless noted, calls follow the shape of the dose curve; as a rule, active = well fitted curve in the direction sought with a large enough effect; inconclusive = small, poorly fitted or top-dose-only effect, or another doubt; inactive = no such curve, though single readings can be large; an effect the other way counts as inactive or inconclusive. % is scaled to controls: 0 for no effect and ±100 for the full control effect.
SMILES,VACV Venus inh,TbPYK inhibitor,LmPK inhibitor,HCMV inh,VACV mCherry inh
O=c1[nH]c(-[n+]2ccccc2)c(/C=N/NC([S-])=Nc2ccccc2)s1,-2.1%,6.3%,1.0%,22.1,-10.4%
Cn1cc([N+](=O)[O-])c(C(=O)Nc2ccc(Br)cn2)n1,/,0.5%,-3.5%,-64.8*,/
CSc1ccc(/C=C/C(=O)OCC(=O)N(C)CCC#N)cc1,/,0.9%,-1.3%,47.0,/
O=C(Nc1cccc(Cl)c1)Nc1ccc2nccnc2c1,/,-2.6%,8.0%,-76.5*,/
Cc1ccc(C2C(/C=C3/SC(=S)NC3=O)=C(c3cccs3)Oc3ccccc32)cc1 (stereo not given),-20.8%,5.0%,3.9%,-60.8*,-9.6%
Nc1ccn(CC(=O)NCCCc2ccccc2)c(=O)n1,-7.9%,1.6%,/,-80.5*,i
COc1ccc(Cn2nnc(C(=O)Nc3cc(OC)ccc3OC)c2N)cc1,-7.1%,-9.6%,/,-6.4,-27.6%
Cc1ccc(OCC(=O)Nc2ccc3c(c2)OCCO3)cc1C,-12.9%,3.5%,-0.1%[11.5 µM],-63.1*,?
C/C(=N\NC(=O)C(=O)Nc1cc(C)ccc1C)c1ccncc1,/,1.5%,2.2%,-3.8,/
O=C(CCc1ccc(S(=O)(=O)NCCc2ccccc2)cc1)N1CCN(Cc2ccc3c(c2)OCO3)CC1,/,/,0.5%,-89.4*,/
COc1ccc(-n2c(C)c(C(C)=O)c3cc(OC(C)=O)ccc32)cc1,/,2.7%,5.1%,-79.5*,/
CC(=C\c1ccco1)/C=C(\C#N)C(=O)NCCc1c[nH]c2ccccc12,-10.7%,-2.8%,0.8%,-73.1*,-9.1%
Cc1ccc(/C=C2/C(=O)c3ccc(C(=O)O)cc3C2=O)o1,9.0%,?,-9.0%,6.3,-3.9%
COc1cc(-c2noc(-c3nnn(-c4ccc(Cl)cc4)c3C)n2)cc(OC)c1OC,-3.7%,-7.2%,/,23.4,-2.9%
Cc1c(NC(=O)/C(=C/c2cccs2)c2cccs2)c(=O)n(-c2ccccc2)n1C,-3.7%,-14.8%,-3.6%,-102.3*,i
COc1cc(/C=C/c2ccc3cccc(O)c3n2)cc(OC)c1OC,-21.8%,-12.7%,-1.0%,-94.4*,8.91µM*
O=c1cc(O)c2c(=O)n(-c3ccccc3)c3c(c2o1)CCCCC3,2.6%,-3.9%,-3.2%,-1.5,-9.3%
COc1ccccc1C(O)(c1ccccc1)c1ccccc1OC,-3.3%,-8.6%,/,11.7,-12.3%
CCOc1ccc(OCCSc2nc(-c3ccccc3)cc(=O)[nH]2)cc1,-3.9%,-11.0%,-2.5%,-103.7*,2.8%
C=CCn1cc(C(=O)OC)c(=O)c2cc(S(=O)(=O)N(CC)CC)ccc21,-15.3%,-2.8%,9.2%,-14.4,i
COc1cc(C2C(C#N)=C(N)N(N(C)C)C3=C2C(=O)CC(C)(C)C3)cc(OC)c1OC (stereo not given),-3.9%,-4.7%,8.3%,-81.8*,-0.1%
CC1(C(=O)NC2CCN(Cc3ccccc3)CC2)CCN1Cc1ccc2ccccc2c1 (stereo not given),-17.5%,-1.5%,/,-67.5*,-7.5%
O=C(Cn1ncc(Cl)c(Cl)c1=O)c1ccc(Cl)cc1,4.0%,3.0%,2.1%,-97.9*,-12.9%
CCCN1CCN(CCCNC(=S)Nc2ccc3nc(N4CCN(CC)CC4)cc(C)c3c2)CC1,/,0.0%,0.5%,?,/
Cc1ccc(-c2nn(-c3ccccc3)cc2C(=O)O)o1,/,/,4.8%,/,/
SMILES,VACV Venus inh,TbPYK inhibitor,LmPK inhibitor,HCMV inh,VACV mCherry inh
Cc1nn(Cc2ccccc2Cl)c(C)c1NC(=O)c1ccn(C)n1,-8.4%,1.2%,-3.6%,0.7,i
COC(=O)c1cc(NC(=O)COC(=O)C2COc3ccccc3O2)cc(C(=O)OC)c1 (stereo not given),/,-7.5%,/,82.7,/
Cc1nnc(NC(=O)C(C)Sc2nnc(-c3ccco3)n2C(C)C)s1 (stereo not given),7.0%,0.0%,-2.6%,6.3,-10.3%
CC12CCC3C(CCC4=C(O)C(=O)CCC43C)C1CCC2=O (stereo not given),/,-3.6%,/,/,/
O=C(Nc1ccc(N2CCOCC2)nc1)c1ccc(C(F)(F)F)cc1,-29.0%,4.7%,-3.4%,-68.2*,-29.9%
COc1cc(-c2cnc3c(NC=O)cc(-c4cccnc4)cn23)cc(OC)c1OC,?,-0.9%,/,61.3,?
CCOC(=O)C(C)NC(=O)C1CCN(c2ncnc3c2nc2n3CCCCC2)CC1 (stereo not given),-8.5%,-1.0%,/,-84.5*,-14.6%
CSc1ncc(Cl)c(C(=O)Nc2c(C(=O)c3ccc(Cl)cc3)oc3ccccc23)n1,1.9%,1.7%,/,9.9,-12.7%
COc1ccc2c(c1)c1nc3n(c(=O)c1n2CC(=O)Nc1cc(C)[nH]n1)CCS3,/,/,-0.9%,-84.9*,/
COc1ccc(NS(=O)(=O)c2cccc(C(=O)NNC(=O)c3ccccc3OC)c2)cc1,-19.9%,-7.1%,/,40.6,-3.1%
Cn1nnnc1Sc1ncnc2scc(-c3cccc4ccccc34)c12,/,-7.6%,/,?,/
N#CC(C#N)=Cc1ccccc1OCc1ccccc1,/,/,0.0%,/,/
CCCCc1ccc(NC(=O)C(=O)NCCN2CCN(Cc3ccc([N+](=O)[O-])cc3)CC2)cc1,/,0.3%,-6.5%,-60.2*,/
COc1ccc(C(=O)Nc2ccccc2C(=O)N/N=C/c2ccncc2)cc1OC,-5.1%,-28.9%,14.1µM*,66.1,-7.7%
Cc1cccc(C(=O)NCC(=O)N2CCN(c3ccccn3)CC2)c1,-15.4%,-4.5%,/,-104.5*,-7.6%
COc1ccc(N2CCN(C(=O)CCS(=O)(=O)c3ccc4c(c3)CCN4C(=O)C3CC3)CC2)cc1,/,0.8%,-12.6%,-9.2,/
CCCNC(=O)CN(c1ccccc1)S(=O)(=O)c1ccc(OC)c(OC)c1,-7.9%,0.7%,5.0%,?,-1.3%
CCc1nccn1CCC(=O)N1CCCC(N2CCN(c3ccccc3C)CC2)C1 (stereo not given),-16.7%,1.5%,-1.3%,-87.4*,-4.2%
C=C1CCC[C@]2(C)C[C@H]3OC(=O)C(CNC(C)CCCC(C)C)[C@H]3CC12 (stereo not given in full),7.08µM*,-3.5%,-2.7%,-67.6*,?
NS(=O)(=O)c1ccc(NC(=S)NCCc2ccccc2)cc1,/,?,1.0%,-31.9,/
Cc1ccc(-n2nc3c(N4CCC(C(=O)NCCc5cccs5)CC4)nnc(C)c3c2C)cc1,/,-2.3%,2.2%,-83.0*,/
CCc1nn(-c2ccccc2)c(=S)c2ccccc12,-11.8%,-6.7%,6.2%,-63.1*,?
COc1ccc([C@H]2C[C@@H](O)[C@H](n3cc(-c4ccc(F)cc4)nn3)CN2CC2CCCCC2)cc1,-24.6%,-0.5%,/,8.2,-21.3%
